# Shown are actives, neighbours in structure and some others; about 1.1% of the full set was active somewhere.
# PKA-R1A act: activators of PKA-R1A complex; activation, % at 11.4 µM; actives 0.083% (n = 340,000); AID 504707; PKA-R1A dissociation, Cy5-IP20 fluorescence polarization; scaled: DMSO 0%, 113 µM cGMP 100%;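 active = percent activation above the mean of all tested compounds plus 3 SD, cut at about 19% in these data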;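 note: higher means more PKAc released from R1A so a rise in polarization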
# MsrA inh: bovine MsrA inhibition; inhibition, % at 15.5 µM; actives 0.75% (n = 360,000); purified bovine MsrA, absorbance read-out;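 note: 0% = vehicle wells with enzyme and 100% = reference inhibitor wells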
# PKA-R2B activ: PKA-R2B complex activation. actives 0.079% (n = 340,000). activation, % at 11.4 µM. P22694+P31323. PKA-R2B holoenzyme dissociation, Cy5-IP20 fluorescence polarization; R2B truncated from residue 108, S112A mutant; 0% DMSO only, 100% 113 µM cGMP;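 active = activation above a cutoff set at the mean over all compounds plus 3 SD, cut at about 18% in these data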;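 note: higher means more holoenzyme dissociation and a rise in polarization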
# Target sequence (P31323 whole entry, looked up, other chains not shown, the tested form may be a part): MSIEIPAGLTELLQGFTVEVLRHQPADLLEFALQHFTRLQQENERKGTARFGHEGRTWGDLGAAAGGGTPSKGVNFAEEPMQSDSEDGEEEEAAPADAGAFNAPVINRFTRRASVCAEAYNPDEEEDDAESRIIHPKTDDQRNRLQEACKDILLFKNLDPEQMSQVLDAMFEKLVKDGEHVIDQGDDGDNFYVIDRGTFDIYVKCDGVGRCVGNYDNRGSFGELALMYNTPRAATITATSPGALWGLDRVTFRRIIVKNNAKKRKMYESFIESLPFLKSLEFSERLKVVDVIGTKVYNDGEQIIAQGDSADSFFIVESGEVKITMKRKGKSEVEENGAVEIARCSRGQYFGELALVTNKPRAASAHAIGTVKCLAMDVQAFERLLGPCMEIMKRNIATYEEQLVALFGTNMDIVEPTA
# MsrA act: bovine methionine sulfoxide reductase A activation; AID 602163; activation, % at 10.6 µM; actives 0.3% (n = 360,000); purified bovine MsrA, absorbance read-out; in the data active = activation above about 7.5%;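 note: 0% = vehicle and 100% = reference activator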
# MsrA conf: confirmation of bovine MsrA inhibitors | shares compounds with MsrA inh | purified bovine MsrA, absorbance read-out | inhibition, % at 15.5 µM | actives 41% (n = 2,300);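 note: coupled to thioredoxin reductase with NADPH and selenocystamine and DMSO as substrate; 0% = vehicle only and 100% = full effect of reference inhibitor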
# * = called active by the depositor; . = no result given. Cut-off read from the data, not from the text of the source, unless noted: active = inhibition above about 4.5%; inactive = the rest.
SMILES,PKA-R1A act,MsrA inh,PKA-R2B activ,MsrA act,MsrA conf
COc1ccc(/C=[N+](\[O-])C2N(c3ccccc3)C(=S)SC2(C)C)cc1OC (stereo unspecified),0,5.0*,-3,-5,3
COc1cc(/C=N/NC(=O)c2cnccn2)cc(OC)c1OC,1,2,-4,-6,.
CC(C)(C)C(=O)Nc1sc2c(c1C#N)CCC2,0,5.9*,-9,-4,4.7*
Nc1[nH]c(C(=O)c2ccccc2)c(-c2ccc3ccccc3c2)c1C(=O)NCc1ccc(-c2ccccc2)cc1,.,0,.,.,.
CSCC(=O)NCC1(N(C)Cc2ccccc2)Cc2ccccc2C1,12,0,-3,-2,.
CCOC(=O)CN1N=C(c2ccc(C)cc2)CCC1=O,8,-1,-8,-3,.
COc1ccc(-c2cc(C(F)(F)F)nc(S(C)(=O)=O)n2)cc1,-7,5.4*,-10,-9,2
CC(=O)Nc1ccc(NC(=O)CNC(=O)COc2ccccc2)cc1,7,0,-4,-2,.
CCCn1c(SC/C(O)=C(\C#N)c2nc3ccccc3[nH]2)n[nH]c1=O,-4,4.7*,-9,-5,2
Cc1ccc(S(=O)(=O)N(CC(O)CN2CCOCC2)c2cccc([N+](=O)[O-])c2)cc1 (stereo unspecified),5,0,2,-1,.
O=C(NN=Cc1cc(Br)c(O)c(Br)c1)c1ccccc1NS(=O)(=O)c1cccs1,14,6.1*,-6,-7,4
C=CCN1C[C@@H](COCc2ccccc2)OCCS1(=O)=O,.,3,.,.,.
O=C(N/N=C/c1cn(-c2ccccc2)nc1-c1ccc2c(c1)OCCO2)c1ccncc1,-5,5.0*,-5,0,1
CCOC(=O)c1ccc2c(c1)n(CC)c(C)[n+]2CC,-8,-1,2,1,.
COC(=O)[C@@H](Cc1ccc(O)cc1)NC(=O)[C@H]1O[C@@H](n2cnc3c(=O)[nH]c(N)nc32)[C@H](O)[C@@H]1O,.,0,.,.,.
Cc1c(OCC(=O)N(C)c2ccccc2)ccc2c3c(c(=O)oc12)CCC3,4,0,-5,-2,.
O=C(/C=C/c1ccccc1)/C=C/c1ccccc1,4,4.9*,17,-6,1
CSc1ccc(/C=N/NC(=O)c2ccc(O)cc2)cc1,-8,7.9*,-7,-7,5.8*
N#Cc1cc([N+](=O)[O-])cnc1NCC(O)CO (stereo unspecified),-3,5.4*,-1,-4,5
CCn1c(/C=C/c2ccc(O)cc2)nc2ccccc2c1=O,-5,5.3*,2,-7,4.8*
O=[N+]([O-])c1ccc(N/N=C2\CC3CC=CC23)cc1 (stereo unspecified),4,1,11,-14,.
O=C1CSCC(=O)N1c1ccccc1,4,1,8,1,.
CCCC(=O)Nc1nnc(SCC(=O)N2C(C)CCCC2C)s1 (stereo unspecified),2,0,9,1,.
Cc1cc(C)n2nc(N)c(N=Nc3ccccc3)c2n1,-13,5.2*,1,-2,4
C[C@H]1CN([C@@H](C)CO)C(=O)CCCn2nncc2CO[C@@H]1CN(C)S(=O)(=O)c1cccs1,.,0,.,.,.
SMILES,PKA-R1A act,MsrA inh,PKA-R2B activ,MsrA act,MsrA conf
CC(C)CCOc1ccc(/C=N/N2C(=O)CSC2=S)cc1,-8,0,-5,2,.
CC1=C(C#N)C(=O)NC(=O)/C1=C\c1ccc(-c2ccc(C)cc2[N+](=O)[O-])o1,4,9.2*,-2,-5,4
CCOC(=O)C1=C(c2ccccc2)OC(N)=C(C#N)C1c1ccco1 (stereo unspecified),-4,6.3*,7,-4,3
CC1=CC(=O)C(C(C)C)=C/C1=N/OC(=O)c1cccc([N+](=O)[O-])c1,1,2,-5,2,.
COc1cc(-c2ccc(Nc3ccccc3C(=O)O)c(OC)c2)ccc1Nc1ccccc1C(=O)O,6,4.9*,2,-7,5.3*
CC(=O)N1CCCN(Cc2cn(-c3cc(C)ccc3C)nc2-c2ccccc2)CC1,3,5.0*,-9,3,0
CCOC(=O)C(=CNc1ccc(C#N)cc1)C(=O)OCC,-9,7.1*,-10,-8,5.5*
COC(=O)C1=C(C)N(C)C(=NCc2ccc3c(c2)OCO3)NC1c1ccccc1 (stereo unspecified),.,0,.,.,.
C=CCCC1CN(CC=C)S(=O)(=O)c2c(F)cccc2O1 (stereo unspecified),.,-1,.,.,.
O=C(N/N=C/c1ccc[nH]1)c1ccc2c(c1)OCO2,-7,5.1*,-3,-3,4
O=C(N/N=C\C=C\c1ccc2c(c1)OCO2)C1COc2ccccc2O1 (stereo unspecified),-9,4.8*,-12,-11,3
COCc1[nH]nc2c1C(c1ccc(F)cc1)N(c1ccc(OC)cc1)C2=O (stereo unspecified),.,0,.,.,.
COc1ccc(-n2c(/C=C(\C)O)nc(=O)c3c(C)cc(C)nc32)cc1,-2,5.8*,3,-4,4
CC(=O)c1ccc(N2CCN(C(=O)C(=O)c3cn(CC(=O)N4CCOCC4)c4ccccc34)CC2)cc1,-4,6.8*,-12,-5,5.6*
C[C@@H](NC(=O)c1coc(=O)c(Br)c1)c1ccccc1,11,4.8*,0,-3,4.8*
O=C(O)c1ccc([N+](=O)[O-])c2c1C(=O)c1ccccc1C2=O,-7,3,2,-3,.
COc1ccc(/C=C/C(=O)Nc2ccncc2)cc1OC,8,5.8*,-1,-8,4
[O-][n+]1ccccc1C(O)CSc1ccccc1 (stereo unspecified),.,0,.,.,.
O=C(CSCc1ccccc1)N1CCN(c2ccc(F)cc2)CC1,-9,0,-13,4,.
O=C(NCCN1C(=O)S/C(=C\c2ccccc2Cl)C1=O)C1=COCCO1,7,-1,9,-2,.
CO/N=C/C(C#N)=C/c1ccc(OC)cc1,5,6.7*,-1,-7,4.8*
Cc1noc(NS(=O)(=O)c2ccc(NC(=O)c3cnc4n(c3=O)CCS4)cc2)c1C,5,6.9*,1,-5,4.6*
COc1cc(/C=N/NC(=O)c2ccc3c(c2)OCCO3)cc(Br)c1O,3,5.2*,2,-5,5.3*
Cc1nn(C)cc1/C=C/C(=O)c1cccs1,3,5.4*,4,-4,4
COC(=O)C1=C(C)OC(N)=C(C#N)C1c1ccco1 (stereo unspecified),-2,2,4,-3,.
SMILES,PKA-R1A act,MsrA inh,PKA-R2B activ,MsrA act,MsrA conf
CN1/C(=C/C(=O)C2CCC2)Sc2ccccc21,-8,8.3*,10,-4,5.9*
COc1ccc(C(=O)N/N=C/c2ccc(SC)cc2)cc1,-7,5.2*,-3,-6,5.9*
Oc1ccc(/C=N/Nc2ccc(Cl)nn2)cc1O,4,4.9*,9,-10,4
O=S(=O)(Nc1ccc2c3c(cccc13)CC2)c1ccc(F)cc1,-1,-1,-7,-2,.
CC(=O)COc1ccc2c(-c3ccccc3)cc(=O)oc2c1C,-8,19*,-3,-11,22*
O=C(Nc1ccc([N+](=O)[O-])cn1)c1ccc(Br)o1,-6,5.6*,8,-3,4
